Only some compounds are listed: those with a hit (about 6.1% of all), similar ones and a draw of the others.
D1 agonist – activates the human D1 dopamine receptor | P21728 | HEK293 T-REx D1 cells, calcium flux, agonist mode | activation, % at 2 µM | 360,000 tested, 1% active; in the data active = activation above about 30%
Target sequence (P21728 whole entry, looked up): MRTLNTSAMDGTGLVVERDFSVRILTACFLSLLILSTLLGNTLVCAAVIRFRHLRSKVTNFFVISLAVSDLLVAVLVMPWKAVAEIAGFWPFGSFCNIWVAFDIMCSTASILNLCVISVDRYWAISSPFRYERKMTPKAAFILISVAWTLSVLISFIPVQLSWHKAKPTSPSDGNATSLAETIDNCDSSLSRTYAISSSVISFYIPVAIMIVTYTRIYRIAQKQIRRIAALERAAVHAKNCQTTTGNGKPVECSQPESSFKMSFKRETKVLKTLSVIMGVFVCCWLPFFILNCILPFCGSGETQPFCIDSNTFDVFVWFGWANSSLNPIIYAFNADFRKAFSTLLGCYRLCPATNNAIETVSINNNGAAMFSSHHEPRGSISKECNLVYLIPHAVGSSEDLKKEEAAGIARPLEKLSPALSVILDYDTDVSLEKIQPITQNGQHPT
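Agonism was scored from calcium flux recorded over 180 s (1 read/s) after pintool compound addition, following a 10-cycle baseline. Cells were inducible force-coupled HEK293 TREx D1, plated overnight at 30 C and loaded with no-wash calcium dye.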
D1 antagonist – blocks dopamine activation of the human D1 receptor; P21728; HEK293 TREx D1 cells, calcium flux, dopamine EC80; active compounds read low; 360,000 tested, 3.2% active; activity change, negative = inhibition, % at 10 µM; in the data active = activity change below about -30%
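Cells carrying a force-coupled, tetracycline-inducible human D1 receptor report calcium flux. Each well gets a 10 s baseline, compound with 180 s monitoring, then an EC80 dopamine stimulus with a second 180 s kinetic read.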
D3 ag – activates the human D3 dopamine receptor | 410,000 tested, 0.58% active | max activation, % | D3R DiscoveRx beta-arrestin cells, luminescence, 90 min | P35462 | AID 652048; in the data active = max activation above about 30%
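Agonist mode: compounds and dopamine controls were applied to plated cells for 90 min at 37 degrees C after an overnight attachment at 1500 cells/well. Luminescent read-out followed 30 - 60 minutes at room temperature with DiscoveRx detection reagent.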
DRD3 antagonist – antagonists of human D3 dopamine receptor; max response, negative = inhibition, %; D3R cells, DiscoveRx beta-arrestin luminescence, antagonist mode; active compounds read low; P35462; 360,000 tested, 2.5% active; in the data active = max response below about -50%; inconclusive = no clear call, values can overlap the other calls
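Cells plated overnight at 1500 cells/well, then exposed to library compounds with dopamine controls for 90 minutes at 37 degrees C. DiscoveRx reagent added for 30–60 minutes at room temperature; luminescence read, quantitative HTS format.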
D1 PAM – potentiators of human D1 dopamine receptor. P21728. HEK293 TREx D1 cells, calcium flux, dopamine EC20 potentiation. potentiation, % at 10 µM. 360,000 tested, 0.036% active; in the data active = potentiation above about 30%
A number is an active result; - = inactive; ? = inconclusive; . = no result given.

SMILES | D1 agonist | D1 antagonist | D3 ag | DRD3 antagonist | D1 PAM
CCOC(=O)c1cc2c(=O)n3ccccc3nc2n(C)c1=NC(=O)c1c(-c2ccccc2Cl)noc1C | - | - | - | . | -
Cc1ccc(NC(=O)COC(=O)Cc2c[nH]c3ccccc23)cc1 | . | . | - | - | .
Cc1cc(NC(=O)Cc2cc(F)cc(F)c2)no1 | - | - | - | - | -
CC1=NC(=O)C(N=Nc2cccc(C(=O)O)c2)N1c1ccccc1 (stereo not given) | - | - | - | ? | -
CCOC(=O)COc1ccc(S(=O)(=O)Nc2ccc3c(c2)OCCO3)cc1 | 33 | - | - | - | -
O=C(NCc1ccc(Cl)cc1)C(=O)NCC1OCCN1S(=O)(=O)c1cc(F)ccc1F (stereo not given) | - | - | - | - | -
C[C@H]1CNC(=O)c2c(C(=O)N3CCN(C(=O)OC(C)(C)C)CC3)ncn21 | . | . | - | -55.2 | .
CCCCCCN1CCN(C2CN(C3CCCCC3)S(=O)(=O)C2)CC1 (stereo not given) | . | . | - | -116.7 | .
CCc1ccc(C2c3c(-c4ccccc4O)n[nH]c3C(=O)N2Cc2ccncc2)cc1 (stereo not given) | - | - | - | . | -
COc1ccc(OC)c(-c2cc(C3CCN(C(=O)OC(C)(C)C)CC3)[nH]n2)c1 | - | - | 45.6 | - | -
COc1ccc(N2C(=O)CSC23C(=O)N(CC(=O)NCc2ccccc2)c2ccccc23)cc1 (stereo not given) | - | - | - | . | -
CCCNC(=O)c1[nH]c(C)c(C(=O)OCC)c1C | - | -40 | . | . | -
COc1ccccc1CNC(=O)c1cnc2sccn2c1=O | - | -39.6 | - | - | -
COC(=O)c1c(-c2ccc(OC)c(OC)c2)csc1N | - | -33.6 | - | - | -
COc1ccccc1CNC(=O)c1cnn(-c2ccc(F)cc2F)c1C1CCN(C(=O)OC(C)(C)C)CC1 | - | -59 | - | . | -
COc1cc(-c2c(C#N)c(N)nc3c2c(C)nn3-c2ccc(C)c(C)c2)cc(OC)c1OC | - | - | 60.0 | - | -
O=C(C[C@@H]1CC[C@H](NC(=O)Nc2ccc(F)cc2)[C@@H](CO)O1)NCc1cccc(F)c1 | . | . | - | - | .
O=C(C1CCN(S(=O)(=O)c2cccc3cccnc23)CC1)N1CCc2ccccc21 | - | - | - | -52.6 | -
COc1ccc(N=C2S/C(=C\c3ccc(Cl)c([N+](=O)[O-])c3)C(=O)N2CCN(C)C)cc1 | - | - | - | -128.1 | -
COC(=O)c1scc(S(=O)(=O)c2ccccc2)c1N | - | - | - | - | -
CCCCCCCCCCCC[N+](C)(C)Cc1ccccc1 | . | . | - | . | .
CCCc1cc(C(=O)N2CCCC(N3CCN(c4ccccc4C)CC3)C2)n(C)n1 (stereo not given) | - | - | - | - | -
CN(C)c1ccc(CN2CCC(C(=O)NC(c3ccc(F)cc3)c3ccc4ccccc4n3)CC2)cc1 (stereo not given) | . | . | - | -81.9 | .
Cc1ccccc1S(=O)(=O)N1[C@@H](c2ccccc2)C(C(=O)O)=CC[C@H]1c1ccc(Cl)cc1 | - | - | - | -55.9 | -
Cc1ccc(NC(=O)CN(C)C(=O)c2cccc(Br)c2)cc1 | - | - | - | - | -
SMILES | D1 agonist | D1 antagonist | D3 ag | DRD3 antagonist | D1 PAM
CCCOc1ccc(CC(=O)NCCc2ccccc2)cc1OC | - | - | - | - | -
NC(c1ccc(F)c(F)c1)c1nc(-c2cncnc2)cs1 (stereo not given) | . | . | - | - | .
Cc1ccc(CNC(=O)c2cc(S(=O)(=O)N3CCCCC3)ccc2N2CCOCC2)cc1 | - | - | - | - | -
COCCNC(=O)C1(C)CCCN(C(=O)c2ccccc2F)C1 (stereo not given) | . | . | - | - | .
Cc1cccc(NC(=S)N/N=C/c2ccc([N+](=O)[O-])s2)c1 | - | - | - | -97.3 | -
Cc1ccc(OCC(=O)NNC(=O)C(=O)N2CCCC2)c(C)c1 | - | - | - | - | -
C#CCOCCOCCOCCNc1nc(N2CCN(C(=O)CCCCCCCCCCNC(=O)[C@H](CCCCN)n3cc(C)nn3)CC2)nc(N2CCN(C(=O)CCCCCCCCCCNC(=O)[C@@H]([C@H](C)O)n3cc(C)nn3)CC2)n1 | 34 | - | - | - | -
Brc1ccc(-c2nn3c(Cc4ccccc4)nnc3s2)o1 | - | - | - | - | -
CCOC(=O)c1c(C)oc2ccc(N(C(=O)c3ccncc3)S(=O)(=O)c3ccc(Br)cc3)cc12 | - | -57 | - | . | -
CCC(CC)NC(=O)COC(=O)c1cc(Br)ccc1Cl | - | -36 | - | - | -
Cc1ccc(N2CCN(S(=O)(=O)c3ccc(F)c(C)c3)CC2)c(C)c1 | - | - | - | -51 | -
CCOC(=O)[C@]12CCC=C1N(Cc1ccc(Cl)cc1Cl)C(=O)[C@H](CC(=O)NCc1cccc3ccccc13)C2 | . | . | - | - | .
CC(C)C[C@H](NC(=O)Nc1cccc(Cl)c1)C(=O)O | - | - | - | - | -
CC(C)COC(=O)N(C)C[C@@H]1OCc2cnnn2CCCC(=O)N([C@H](C)CO)C[C@@H]1C | . | . | - | - | .
COc1ccc(N2CCN(c3cc(C)c4cccc(C)c4n3)CC2)cc1 | - | - | - | - | -
CCc1ccc(CN(C)C(=O)CCc2nnc(Cc3cccc(C)c3)o2)nc1 | - | - | - | - | -
C=C(C)C1CC=C(CN2CCC(C(=O)OCC)CC2)CC1 (stereo not given) | - | - | - | -60.6 | -
O=C(Nc1ccc(N=Nc2ccccc2)cc1)c1ccccc1Cl | - | - | - | - | -
O=C1CC(c2nc3ccccc3n2Cc2c(F)cccc2Cl)CN1c1cccc(C(F)(F)F)c1 (stereo not given) | - | - | - | . | -
COC(=O)C1=C(Cn2cnc3ccccc32)NC(=O)NC1c1cc(C)ccc1C (stereo not given) | - | - | 40 | - | -
CCc1nc2ccc(C(=O)N(C)Cc3ccccc3)cn2c1N(CC)Cc1cccc(Br)c1 | . | . | - | - | .
COc1ccc(Cn2c(SCc3ccc(C(=O)NC4CCCC4)cc3)nc3ccncc32)cc1 | - | -30.6 | - | . | -
COc1ccccc1N(CC(=O)NCCN1CCOCC1)S(=O)(=O)c1ccccc1 | - | - | - | - | -
COc1ccc(NC(=O)c2cnc3sccn3c2=O)cc1 | - | - | - | -52.5 | -
COc1ccc(-c2nc(-c3cccc(C)c3)no2)cc1OC | - | - | 65 | - | -
Cc1ccc(C(=O)O)cc1N=Cc1cc(Br)cc(Br)c1O | - | - | - | -120 | -
Cc1cc(OCC(=O)Nc2ccc(N3CCN(C(=O)c4ccco4)CC3)cc2)cc(C)c1Cl | - | - | 55 | - | -
O=C(NC1CCCCCCC1)c1ccco1 | - | -31 | - | - | -
